A selection: hits, their analogues and other compounds. The true share with any hit is near 3.3%.
PI4K2A block: blocks human PI4K2A kinase activity. purified PI4K2A, ADP-Glo luminescence, 1 h; hits give low values. hit rate 0.13% among 420,000. activity change, negative = inhibition, % at 76.9 µM; in the data active means activity change below about -50%; inconclusive means mostly about -30% to -49%
Target sequence (Q9BTU6 whole entry, looked up): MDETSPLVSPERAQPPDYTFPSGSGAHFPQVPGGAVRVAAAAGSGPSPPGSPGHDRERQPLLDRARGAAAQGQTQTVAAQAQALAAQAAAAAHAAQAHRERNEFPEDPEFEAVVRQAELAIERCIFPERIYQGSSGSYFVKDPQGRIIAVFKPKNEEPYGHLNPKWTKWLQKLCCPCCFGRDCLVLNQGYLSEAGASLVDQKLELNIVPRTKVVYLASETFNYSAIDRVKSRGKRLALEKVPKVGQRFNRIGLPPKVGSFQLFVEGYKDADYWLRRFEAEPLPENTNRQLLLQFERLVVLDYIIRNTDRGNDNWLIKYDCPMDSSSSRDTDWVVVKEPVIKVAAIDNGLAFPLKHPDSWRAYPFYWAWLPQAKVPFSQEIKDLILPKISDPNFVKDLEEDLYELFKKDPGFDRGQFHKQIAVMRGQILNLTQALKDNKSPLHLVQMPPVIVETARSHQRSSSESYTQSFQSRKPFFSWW
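In this quantitative HTS, ADP production by PI4K2A was quantified luminescently after 1 h at ambient temperature; 100 microM adenosine served as plate-quality control.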
D3 ag: agonists of human D3 dopamine receptor; P35462; D3R DiscoveRx beta-arrestin cells, luminescence, 90 min; max activation, %; hit rate 0.58% among 410,000; in the data active means max activation above about 30%
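Agonist mode: compounds and dopamine controls were applied to plated cells for 90 min at 37 degrees C after an overnight attachment at 1500 cells/well. Luminescent read-out followed 30 - 60 minutes at room temperature with DiscoveRx detection reagent.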
LDHA block: inhibitors of human lactate dehydrogenase A | activity change, % (values are at about 110 or 230 µM) | purified LDHA, NADH/diaphorase-resazurin fluorescence; hits give low values | AID 1347041 | P00338 | hit rate 0.15% among 480,000; in the data active means activity change below about -30%; inconclusive means mostly about -25% to -30%
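Remaining NADH was detected by diaphorase (0.133 mg/mL) converting 37 µM resazurin to fluorescent resorufin, read at 0 and 20 minutes. The preceding 5-minute room-temperature reaction used 2 nM LDHA, 0.2 mM sodium pyruvate and 0.06 mM NADH at pH 7.4.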
D3 antag: blocks the human D3 dopamine receptor. D3R cells, DiscoveRx beta-arrestin luminescence, antagonist mode; hits give low values. max response, negative = inhibition, %. hit rate 2.5% among 360,000; in the data active means max response below about -50%; inconclusive means no clear call, values can overlap the other calls
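Cells expressing the human receptor were seeded at 1500 cells/well, incubated overnight at 37 degrees C in 5% CO2, then exposed to library compounds with dopamine controls for 90 minutes at 37 degrees C before luminescent detection.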
PI5P4Ka inh: PI5P4K alpha (human) kinase inhibition; P48426; PI5P4Kalpha enzyme, ADP-Glo luminescence, 60 min; hits give low values; max response, %; hit rate 1.2% among 330,000; active means max response of -50% or lower; inconclusive means between -30% and -50%; inactive means -30% or higher; further: value at the top dose of about 77 µM
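Luminescence from ADP-Glo served as readout of PI5P4Kalpha activity in a qHTS format. Reaction: enzyme, substrate, compound, ATP at 5 microM final, 60 min at RT.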
A number is an active result; ! = a repeat was not active.

O=[N+]([O-])c1c(Nc2cccc(O)c2)cc(Cl)c2nonc12 was read as PI4K2A block inactive, D3 ag inactive, LDHA block inactive, D3 antag -131 and PI5P4Ka inh inactive.
COc1ccc(NC(=O)CSc2nc3ccc(NC(=O)c4ccccc4F)cc3s2)cc1 was read as LDHA block inactive.
O=C(/C=C/c1ccccc1Cl)NC1CCCCC1 was read as PI4K2A block inactive, D3 ag inactive, LDHA block inactive, D3 antag inconclusive and PI5P4Ka inh inactive.
`Cc1c(NC(=O)c2c(NC(=O)CNC3CC3)sc3c2CCCC3)c(=O)n(-c2ccccc2)n1C` gave PI4K2A block inactive, D3 ag inactive, LDHA block -89, D3 antag inactive and PI5P4Ka inh inactive.
Cc1ccc2ncnc(NCc3ccco3)c2c1 was read as LDHA block inactive.
Screening COCCNC(=O)CCCCCn1c(=S)[nH]c2ccccc2c1=O returned PI4K2A block inactive, D3 ag inactive, LDHA block inactive, D3 antag inactive and PI5P4Ka inh inactive.
CSc1ccc(CN(C)CC(=O)Nc2ccc(C)cc2Br)cc1 was read as PI4K2A block inactive, D3 ag inactive, LDHA block inactive, D3 antag -55.6 and PI5P4Ka inh inactive.
CN1CCc2c(sc3c2C(=O)NC(c2ccc(-c4ccc(Cl)cc4)o2)N3)C1 (configuration not stated) was read as PI4K2A block inactive, D3 ag inactive, LDHA block inactive, D3 antag -81 and PI5P4Ka inh inactive.
CCOC(=O)C1=NOC(C(C)=O)(C(=O)Nc2cc(C)cc(C)c2)C1 (configuration not stated) was read as PI4K2A block inactive.
`O=C(NC1CCCC1)c1cc(-c2cccs2)on1` gave PI4K2A block inactive, D3 ag inactive, LDHA block -39! and D3 antag inactive.
CN(C)CCCN(C(=O)CCS(=O)(=O)c1ccccc1)c1nc2cc3c(cc2s1)OCO3 was read as PI4K2A block inactive, D3 ag inactive, LDHA block inactive, D3 antag inconclusive and PI5P4Ka inh inactive.
Screening Nc1nc2n(n1)C(c1cccs1)CC(c1ccc(F)cc1)N2 (configuration not stated) returned PI4K2A block inactive, D3 ag inactive, LDHA block inactive and D3 antag inactive.
For O=C(CCN1C(=O)COc2ccccc21)NCCN1CCc2ccccc2C1 the results were PI4K2A block inactive, D3 ag inactive, LDHA block inactive and D3 antag -62.
Cc1cccc(-n2cc(-c3ccccc3)c3c(N4CCCC4)ncnc32)c1 was read as LDHA block inactive.
Cc1ccc(N=C2C(=O)Nc3c(C)cccc32)cc1 was read as PI4K2A block inactive, D3 ag inactive, LDHA block inactive, D3 antag inactive and PI5P4Ka inh inactive.
`Cc1cc(/C=N/Nc2ccc([N+](=O)[O-])cn2)c(C)n1-c1ccc(C(=O)O)cc1` gave PI4K2A block inactive, D3 ag inactive, LDHA block inactive, D3 antag inconclusive and PI5P4Ka inh -84.
CCN(CC)c1ccc(/C=C2\C(=O)c3ccc(C(=O)O)cc3C2=O)cc1 was read as PI4K2A block inactive, D3 ag inactive, LDHA block inactive, D3 antag inactive and PI5P4Ka inh -70.1.
Screening CC1=C(C(=O)OCc2ccccc2)C(c2ccc3c(c2)OCO3)NC(=O)N1CCCC(=O)O (configuration not stated) returned PI4K2A block inactive, D3 ag inactive, LDHA block inactive, D3 antag inconclusive and PI5P4Ka inh -78.
CCCNC(=O)C1(C)CCCN(C(=O)c2ccc3c(c2)CCO3)C1 (configuration not stated) was read as PI4K2A block inactive, D3 ag inactive, LDHA block inactive, D3 antag inactive and PI5P4Ka inh inactive.
`COc1ccc2cc(C(=O)Nc3ccc(Cl)cc3)sc(=O)c2c1OC` gave PI4K2A block inactive, D3 ag inactive, LDHA block inactive, D3 antag -69.3 and PI5P4Ka inh inactive.
Screening OC(CC#CCN1CCCCC1)(c1ccccc1)c1ccccc1 returned PI4K2A block inactive, D3 ag inactive, LDHA block inactive, D3 antag -52 and PI5P4Ka inh inactive.
COc1cccc(CN2CCN(C3CCN(c4ccccc4F)CC3)CC2CCO)c1 (configuration not stated) was read as PI4K2A block inactive, D3 ag inactive, LDHA block inactive, D3 antag -110.4 and PI5P4Ka inh inactive.
`C(=C\c1ccccc1)/CN1CCN(C(c2ccccc2)c2ccccc2)CC1` gave PI4K2A block inactive, LDHA block inactive, D3 antag -62.6 and PI5P4Ka inh inactive.
CC1=C(C(=O)OCC(Cl)(Cl)Cl)C(c2ccc3c(c2)OCO3)NC(=O)N1 (configuration not stated) was read as LDHA block inactive.
Screening CC(C)S(=O)(=O)c1nsc2nc(=O)c(/C=C3\C=Nc4ccccc43)c(N)n12 returned PI4K2A block inactive, D3 ag inactive, LDHA block inactive, D3 antag inactive and PI5P4Ka inh -79.
`C/C=C(\C)C(=O)NCCN1C2=NC[C@H](Cc3ccccc3)N2C[C@@H]1Cc1ccc(OC)cc1` gave PI4K2A block inactive, D3 ag inactive, LDHA block inactive, D3 antag -52.5 and PI5P4Ka inh inactive.
`O=[N+]([O-])c1ccc(N=Nc2ncc[nH]2)cc1` gave PI4K2A block inactive, D3 ag inactive, LDHA block inactive, D3 antag -111 and PI5P4Ka inh inactive.
Screening COc1ccc(OC)c(-c2cc(C(=O)Nc3c(C)nn(Cc4ccc(C)cc4)c3C)no2)c1 returned PI4K2A block inactive, D3 ag 34.6 and LDHA block inactive.
CN(C)c1ccc(NC(=O)CCC(=O)c2cccs2)cc1 was read as LDHA block inactive.
Screening CCc1cc(=O)n(CC(=O)NC2CCCC2)c(-c2cccc(Cl)c2)n1 returned LDHA block inactive.
Screening COc1ccc(C2CC(=O)C(CS(=O)(=O)c3ccccc3)C(=O)C2)cc1 (configuration not stated) returned PI4K2A block inactive, D3 ag inactive, LDHA block inactive, D3 antag inactive and PI5P4Ka inh inconclusive.
CCCCNc1c(-c2ccc(OC)c(SC(C)CC)c2)nc2ccc(C)cn12 (configuration not stated) was read as PI4K2A block inactive, D3 ag inactive, LDHA block inactive, D3 antag inactive and PI5P4Ka inh inactive.
Screening C=CCOC(=O)N[C@H](c1ccc2ccccc2c1)[C@H](C)/C=C/CC(=O)OC returned PI4K2A block inactive.
`COc1ccccc1N1CCN(CCCNc2c(C)c(=O)n(C)c(=O)n2C)CC1` gave PI4K2A block inactive, D3 ag inactive, LDHA block inactive, D3 antag -57 and PI5P4Ka inh inactive.
For COc1ccc(CC(=O)OCn2nnc3ccccc3c2=O)cc1 the results were PI4K2A block -56.7, D3 ag inactive, LDHA block inactive, D3 antag inactive and PI5P4Ka inh inactive.
For CN(CC(=O)Nc1c(F)cccc1F)Cc1ccccc1 the results were LDHA block inactive.
`CCCNC(=O)C1(C)CCN(Cc2ccc3ccccc3c2Br)C1` (configuration not stated) gave PI4K2A block inactive, D3 ag inactive, LDHA block inactive, D3 antag -51 and PI5P4Ka inh inactive.

Screening results (PubChem BioAssay)
